# About 7,900 targets were measured; listed, in parts, are those with a hit and a random draw of the rest. About 0.6% of all pairs of compound and target were hits. Values without a mark were called inactive.
# Columns and labels:
# Assay in all cases: log2 fold change, soluble protein after heating vs DMSO (PISA); higher = thermal stabilisation; K562 cells, 10 uM, 30 min; active = over 0.2 and 3.5 SD of the protein, either way, in both replicates (recomputed)
# saracatinib = compound: CN1CCN(CCOc2cc(OC3CCOCC3)c3c(Nc4c(Cl)ccc5c4OCO5)ncnc3c2)CC1 [saracatinib]
# In short: (§1)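 K562 cells at 2×10^6 cells/mL were treated with 10 μM compound for 30 min. Aliquots were heated for 3 min across 48°C-58°C, pooled, and extracted in PBS with 0.5% NP-40 at 4°C; soluble protein was the supernatant after 21,000xg for 90 min. Soluble protein was quantified by TMTpro 16plex LC-MS/MS with channel sums equalised, and reported as log2 fold change in thermal stability against DMSO controls, with values from duplicates.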
# sotrastaurin = compound: CN1CCN(c2nc(C3=C(c4c[nH]c5ccccc45)C(=O)NC3=O)c3ccccc3n2)CC1 [sotrastaurin]
# In short: as §1
# alvocidib = compound: CN1CC[C@H](c2c(O)cc(O)c3c(=O)cc(-c4ccccc4Cl)oc23)[C@H](O)C1 [alvocidib]
# In short: as §1
# Tubastatin A = compound: CN1CCc2c(c3ccccc3n2Cc2ccc(C(=O)NO)cc2)C1 [Tubastatin A]
# In short: as §1
# [1] = compound: CNC(=O)C1=CC=CC=C1NC2=NC(=NC=C2Cl)NC3=C(C=C(C=C3)N4CCOCC4)OC
# In short: as §1
# defactinib = compound: CNC(=O)c1ccc(Nc2ncc(C(F)(F)F)c(NCc3nccnc3N(C)S(C)(=O)=O)n2)cc1 [defactinib]
# In short: as §1
# rucaparib = compound: CNCc1ccc(-c2[nH]c3cc(F)cc4c3c2CCNC4=O)cc1 [rucaparib]
# In short: as §1
# [2] = compound: CNc1nc(-c2ccc3c(N)n[nH]c3c2)cc(N2C[C@@H](C(=O)NC3CCCCC3)CC[C@H]2C)n1
# In short: as §1
# encorafenib = compound: COC(=O)N[C@@H](C)CNc1nccc(-c2cn(C(C)C)nc2-c2cc(Cl)cc(NS(C)(=O)=O)c2F)n1 [encorafenib]
# In short: as §1
# [3] = compound: COC(=O)[C@H](CCSC)NC(=O)C1=C(C=C(C=C1)NC[C@H](CS)N)C2=CC=CC=C2
# In short: as §1
# Chain of UniProt P49756 (P49756 whole entry, looked up): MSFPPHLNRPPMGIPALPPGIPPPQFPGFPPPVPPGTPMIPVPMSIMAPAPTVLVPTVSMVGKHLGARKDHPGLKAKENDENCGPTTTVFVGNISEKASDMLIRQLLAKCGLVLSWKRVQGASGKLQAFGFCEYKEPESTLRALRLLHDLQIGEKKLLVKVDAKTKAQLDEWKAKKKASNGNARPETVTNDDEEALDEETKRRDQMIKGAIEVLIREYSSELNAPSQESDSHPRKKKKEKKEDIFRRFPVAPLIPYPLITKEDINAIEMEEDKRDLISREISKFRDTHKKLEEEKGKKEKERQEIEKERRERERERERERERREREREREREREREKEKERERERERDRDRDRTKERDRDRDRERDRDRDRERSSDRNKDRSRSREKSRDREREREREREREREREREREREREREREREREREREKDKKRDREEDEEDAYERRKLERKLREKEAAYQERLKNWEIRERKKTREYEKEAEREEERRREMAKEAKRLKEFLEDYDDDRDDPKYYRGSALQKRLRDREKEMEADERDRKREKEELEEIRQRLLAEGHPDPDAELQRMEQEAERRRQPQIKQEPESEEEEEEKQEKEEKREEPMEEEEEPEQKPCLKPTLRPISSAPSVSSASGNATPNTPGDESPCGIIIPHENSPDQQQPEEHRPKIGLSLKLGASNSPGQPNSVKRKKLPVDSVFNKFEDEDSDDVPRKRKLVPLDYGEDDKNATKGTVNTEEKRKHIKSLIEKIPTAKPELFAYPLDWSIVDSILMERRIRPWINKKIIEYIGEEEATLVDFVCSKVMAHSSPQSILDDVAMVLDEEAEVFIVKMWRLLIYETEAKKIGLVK
# Chain of UniProt Q5VUM1 (Q5VUM1 whole entry, looked up): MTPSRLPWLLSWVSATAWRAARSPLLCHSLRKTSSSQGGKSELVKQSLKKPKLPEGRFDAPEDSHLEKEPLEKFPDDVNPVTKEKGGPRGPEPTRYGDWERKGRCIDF
# Chain of UniProt Q8IXJ6 (Q8IXJ6 whole entry, looked up): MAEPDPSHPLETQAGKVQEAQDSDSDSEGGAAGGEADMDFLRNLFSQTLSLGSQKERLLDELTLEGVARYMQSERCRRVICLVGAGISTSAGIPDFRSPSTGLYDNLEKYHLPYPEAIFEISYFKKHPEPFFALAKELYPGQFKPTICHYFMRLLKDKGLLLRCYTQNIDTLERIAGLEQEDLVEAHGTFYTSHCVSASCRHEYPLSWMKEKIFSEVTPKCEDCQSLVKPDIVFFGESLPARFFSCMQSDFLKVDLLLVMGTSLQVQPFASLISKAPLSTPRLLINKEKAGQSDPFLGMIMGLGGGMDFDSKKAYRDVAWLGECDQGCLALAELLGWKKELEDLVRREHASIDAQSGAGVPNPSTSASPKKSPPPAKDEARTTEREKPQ
# Chain of UniProt Q96DX4 (Q96DX4 whole entry, looked up): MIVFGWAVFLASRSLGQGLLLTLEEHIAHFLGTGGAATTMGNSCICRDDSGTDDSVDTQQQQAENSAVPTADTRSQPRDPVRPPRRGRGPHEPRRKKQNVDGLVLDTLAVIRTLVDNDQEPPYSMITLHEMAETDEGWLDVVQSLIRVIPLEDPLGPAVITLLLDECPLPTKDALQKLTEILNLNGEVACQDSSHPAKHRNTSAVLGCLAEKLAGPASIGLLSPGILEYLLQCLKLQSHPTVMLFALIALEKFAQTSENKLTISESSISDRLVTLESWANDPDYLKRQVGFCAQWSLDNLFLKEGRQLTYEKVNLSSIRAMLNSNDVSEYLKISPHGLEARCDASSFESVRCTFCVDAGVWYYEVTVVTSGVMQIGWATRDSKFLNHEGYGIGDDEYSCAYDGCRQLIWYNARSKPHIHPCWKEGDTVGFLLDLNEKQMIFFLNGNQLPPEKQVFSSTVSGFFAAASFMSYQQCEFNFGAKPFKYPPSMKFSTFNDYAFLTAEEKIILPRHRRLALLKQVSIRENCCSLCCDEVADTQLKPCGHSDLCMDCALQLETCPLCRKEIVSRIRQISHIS
# Chain of UniProt Q8N122 (Q8N122 whole entry, looked up): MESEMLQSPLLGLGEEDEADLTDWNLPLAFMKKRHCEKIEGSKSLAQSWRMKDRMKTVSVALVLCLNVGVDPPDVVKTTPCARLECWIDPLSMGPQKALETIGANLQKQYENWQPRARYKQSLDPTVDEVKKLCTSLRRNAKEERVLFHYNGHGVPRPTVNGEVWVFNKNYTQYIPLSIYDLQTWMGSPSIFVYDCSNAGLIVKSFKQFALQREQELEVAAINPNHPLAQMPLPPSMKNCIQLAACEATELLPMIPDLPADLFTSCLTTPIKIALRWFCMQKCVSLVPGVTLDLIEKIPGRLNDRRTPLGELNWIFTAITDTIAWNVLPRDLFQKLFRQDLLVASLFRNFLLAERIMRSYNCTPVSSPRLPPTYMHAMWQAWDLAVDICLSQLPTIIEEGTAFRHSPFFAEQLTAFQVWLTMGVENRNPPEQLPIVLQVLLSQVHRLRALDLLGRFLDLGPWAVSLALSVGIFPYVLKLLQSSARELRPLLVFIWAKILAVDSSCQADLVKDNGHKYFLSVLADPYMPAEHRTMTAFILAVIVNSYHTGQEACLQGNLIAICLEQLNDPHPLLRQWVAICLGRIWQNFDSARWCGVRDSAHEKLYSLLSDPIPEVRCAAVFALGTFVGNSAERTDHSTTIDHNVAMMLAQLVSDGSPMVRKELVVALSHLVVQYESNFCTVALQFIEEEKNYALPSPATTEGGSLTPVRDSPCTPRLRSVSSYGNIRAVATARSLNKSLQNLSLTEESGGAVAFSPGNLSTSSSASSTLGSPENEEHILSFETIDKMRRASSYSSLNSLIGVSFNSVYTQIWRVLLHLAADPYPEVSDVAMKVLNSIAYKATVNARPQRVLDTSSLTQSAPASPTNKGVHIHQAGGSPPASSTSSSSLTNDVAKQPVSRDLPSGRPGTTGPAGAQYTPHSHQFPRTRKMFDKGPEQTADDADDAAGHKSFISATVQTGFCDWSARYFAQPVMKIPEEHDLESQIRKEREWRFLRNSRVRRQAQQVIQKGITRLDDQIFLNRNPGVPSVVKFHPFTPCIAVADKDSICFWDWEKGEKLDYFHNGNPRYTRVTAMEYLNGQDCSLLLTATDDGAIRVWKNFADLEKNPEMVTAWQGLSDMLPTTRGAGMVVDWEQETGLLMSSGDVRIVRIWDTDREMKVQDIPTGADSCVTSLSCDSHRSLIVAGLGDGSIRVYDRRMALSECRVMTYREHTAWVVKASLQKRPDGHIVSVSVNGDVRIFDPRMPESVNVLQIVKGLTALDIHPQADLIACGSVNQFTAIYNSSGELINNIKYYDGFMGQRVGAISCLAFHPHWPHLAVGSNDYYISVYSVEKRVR
# Chain of UniProt O15127 (O15127 whole entry, looked up): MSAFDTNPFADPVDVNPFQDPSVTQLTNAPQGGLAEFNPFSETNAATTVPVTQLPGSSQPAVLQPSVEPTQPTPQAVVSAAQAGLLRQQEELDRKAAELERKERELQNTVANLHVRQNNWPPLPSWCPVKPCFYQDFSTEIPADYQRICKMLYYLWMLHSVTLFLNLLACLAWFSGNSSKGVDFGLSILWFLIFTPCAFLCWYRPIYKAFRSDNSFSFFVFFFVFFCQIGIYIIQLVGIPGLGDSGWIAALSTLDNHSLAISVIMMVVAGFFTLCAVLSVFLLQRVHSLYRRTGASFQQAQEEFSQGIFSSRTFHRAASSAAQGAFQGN
# Chain of UniProt Q14498 (Q14498 whole entry, looked up): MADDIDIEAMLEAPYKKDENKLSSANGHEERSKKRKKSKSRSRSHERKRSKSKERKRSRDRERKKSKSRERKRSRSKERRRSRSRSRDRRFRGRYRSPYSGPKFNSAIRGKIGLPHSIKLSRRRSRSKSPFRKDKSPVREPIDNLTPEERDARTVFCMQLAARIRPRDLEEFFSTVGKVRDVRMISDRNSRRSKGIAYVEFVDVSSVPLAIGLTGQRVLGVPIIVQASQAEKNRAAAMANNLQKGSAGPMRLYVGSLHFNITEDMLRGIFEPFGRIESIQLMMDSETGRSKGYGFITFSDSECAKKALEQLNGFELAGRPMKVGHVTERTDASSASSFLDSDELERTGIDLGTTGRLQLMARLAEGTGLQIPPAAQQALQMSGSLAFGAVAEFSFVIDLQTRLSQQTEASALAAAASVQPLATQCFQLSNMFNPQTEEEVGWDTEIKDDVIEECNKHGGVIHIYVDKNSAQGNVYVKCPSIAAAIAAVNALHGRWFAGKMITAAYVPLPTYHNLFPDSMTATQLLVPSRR
# Chain of UniProt Q8WXD2 (Q8WXD2 whole entry, looked up): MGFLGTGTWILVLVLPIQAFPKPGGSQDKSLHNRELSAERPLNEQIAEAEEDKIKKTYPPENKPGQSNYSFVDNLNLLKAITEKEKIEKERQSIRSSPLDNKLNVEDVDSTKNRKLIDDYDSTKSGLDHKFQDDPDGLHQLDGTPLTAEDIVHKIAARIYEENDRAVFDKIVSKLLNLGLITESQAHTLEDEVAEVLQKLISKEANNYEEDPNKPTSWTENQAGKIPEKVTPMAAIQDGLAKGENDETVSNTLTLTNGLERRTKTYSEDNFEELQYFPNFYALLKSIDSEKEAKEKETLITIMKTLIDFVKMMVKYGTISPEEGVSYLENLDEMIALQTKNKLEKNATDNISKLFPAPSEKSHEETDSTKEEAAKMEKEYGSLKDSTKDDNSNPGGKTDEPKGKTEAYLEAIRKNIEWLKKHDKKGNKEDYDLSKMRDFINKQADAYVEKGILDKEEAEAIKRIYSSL
# Chain of UniProt Q8TBN0 (Q8TBN0 whole entry, looked up): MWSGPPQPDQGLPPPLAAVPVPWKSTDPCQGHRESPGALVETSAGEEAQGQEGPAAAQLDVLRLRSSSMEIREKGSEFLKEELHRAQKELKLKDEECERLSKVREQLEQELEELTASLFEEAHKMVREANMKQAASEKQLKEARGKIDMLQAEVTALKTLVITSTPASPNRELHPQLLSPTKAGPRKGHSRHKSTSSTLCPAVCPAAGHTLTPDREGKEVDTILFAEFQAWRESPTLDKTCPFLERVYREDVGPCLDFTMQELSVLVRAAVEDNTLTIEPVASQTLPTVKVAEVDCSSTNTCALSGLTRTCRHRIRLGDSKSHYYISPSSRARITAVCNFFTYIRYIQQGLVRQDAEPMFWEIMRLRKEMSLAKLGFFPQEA
Target,log2 fold change (saracatinib),log2 fold change (sotrastaurin),log2 fold change (alvocidib),log2 fold change (Tubastatin A),log2 fold change [1],log2 fold change (defactinib),log2 fold change (rucaparib),log2 fold change [2],log2 fold change (encorafenib),log2 fold change [3]
SETD3 (UniProt Q86TU7),0.008,0.012,-0.071,-0.056,0.014,-0.004,0.022,0.032,-0.009,0
RAB3IL1 (UniProt Q8TBN0),0.007,-0.02,0.06,-0.02,0.023,-0.042,-0.005,0.001,-0.03,-0.022
RDH10 (UniProt Q8IZV5),0.005,0.016,-0.043,0.04,0.068,-0.002,-0.034,0.072,-0.011,-0.063
RDH13 (UniProt Q8NBN7),-0.084,0.027,-0.097,-0.063,-0.062,-0.043,0.029,0.016,0.014,-0.016
ROR2 (UniProt Q01974),0.034,-0.071,-0.06,-0.025,-0.023,-0.107,-0.012,0.084,0.03,-0.121
SEC24A (UniProt O95486),0.002,-0.055,-0.071,0.03,0.032,-0.013,0.002,-0.033,0.091,-0.009
RSPRY1 (UniProt Q96DX4),-0.073,-0.01,0.001,0.009,-0.037,0.013,0.118,0.126,0.04,0.009
SLC18B1 (UniProt Q6NT16),0.021,0.023,0.02,0.04,0.061,0.094,-0.012,-0.071,0.012,0.056
SH3GL1 (UniProt Q99961),-0.157,-0.163,-0.118,0.092,-0.035,-0.116,0.022,0.054,0.062,-0.043
RAB3GAP2 (UniProt Q9H2M9),-0.111,-0.195,-0.013,0.058,0.017,-0.064,0.205,0.039,0.189,-0.089
SHROOM2 (UniProt Q13796),-0.118,0.128,0.071,0.283,-0.29,0.059,-0.049,0.08,-0.136,0.1
RBM22 (UniProt Q9NW64),0.016,-0.013,0.081,-0.065,-0.037,-0.05,0.04,-0.155,0.036,0.012
RPTOR (UniProt Q8N122),-0.005,-0.01,0.123,0.027,-0.044,-0.074,-0.068,0.033,0.047,-0.039
SEC31A (UniProt O94979),-0.086,-0.084,-0.006,0.019,0.043,-0.036,0.002,-0.015,0.062,-0.03
SCD (UniProt O00767),0.066,0.036,0.049,-0.234,0.024,0.025,-0.006,-0.164,0.04,0.045
RPS27A (UniProt P62979),0.029,0.107,0.136,-0.013,0.05,0.227,0.105,0.043,-0.007,0.156
SCPEP1 (UniProt Q9HB40),-0.029,0.031,-0.009,-0.012,0.021,0.005,0.064,-0.022,-0.025,-0.004
SLC19A1 (UniProt P41440),0.012,-0.173,0.06,-0.021,-0.035,-0.061,-0.179,-0.048,0.041,-0.003
SEPTIN5 (UniProt G3XAH0),0.045,0.023,-0.033,-0.038,0.042,-0.023,,0.032,,0.028
RBM25 (UniProt P49756),-0.025,-0.109,-0.133,0.058,-0.164,-0.24 (active),0.03,-0.091,-0.094,0.014
SCAMP2 (UniProt O15127),0.084,0.096,-0.155,0.019,0.027,-0.086,-0.321,0.028,0.349,0.101
SCG3 (UniProt Q8WXD2),0.191,0.038,0.106,0.021,0.091,-0.163,0.046,-0.113,-0.069,0.062
RRAS2 isoform 4 (UniProt P62070),0.069,0.075,0.024,0.014,-0.001,-0.016,0,0.05,-0.011,0.004
RBM39 (UniProt Q14498),-0.027,-0.089,0.028,0.026,-0.303,-0.16,0.072,-0.183,0.08,0.011
RNF187 (UniProt Q5TA31),-0.069,0.001,-0.092,0.196,-0.084,-0.047,-0.139,0.05,-0.042,-0.05
RNF167 (UniProt Q9H6Y7),-0.03,0.064,0.055,-0.021,0.035,0.059,,0.042,,-0.006
SDHAF4 (UniProt Q5VUM1),0.139,0.072,0.079,0.086,-0.037,,-0.067,-0.032,-0.01,
SLC12A5 (UniProt Q9H2X9),-0.152,0.053,-0.067,-0.072,-0.007,0.08,-0.138,0.148,0.044,0.075
RRS1 (UniProt Q15050),-0.079,-0.001,0.302,0.071,0.009,0.688,0.488,0.109,0.166,0.047
SIRT2 (UniProt Q8IXJ6),0.031,0.136,-0.023,-0.015,-0.038,-0.015,-0.033,0.181,0.014,0.025

# — the supplement of paper PMC10849652
